Test results as given in PubChem BioAssay.

System: Plasmodium falciparum Sir2 (PF13_0152, Sir2A)
Assay: pfSir2 binders on small-molecule microarrays, primary screen, biochemical, small-molecule microarray, 635 nm fluorescence (AID 1098);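 also: score merges spot fluorescence intensity with its signal-to-noise ratio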
Conditions: small-molecule microarray binding, fluorescence 635 nm; higher = more signal

**Q.** Which composite z-score does the source give for CC(C)(C)OC(=O)CC[C@]1(C(=O)N2CCCCC2)COC(c2ccc(OCCCO)cc2)=N1 here?
**A.** 1.7

**Q.** Which composite z-score does the source give for NC(=O)[C@H]1[C@@H]2C(=O)O[C@@H](c3ccccc3)[C@@H](c3ccccc3)N2[C@@H](c2ccc(O)cc2)[C@]12C(=O)Nc1ccc(C#CC3=CCCCC3)cc12 here?
**A.** -0.165

**Q.** For CN1C(=O)[C@@]2(Cc3ccccc3)N=C(c3ccc(OCCCO)cc3)O[C@H]2c2ccccc21, which composite z-score is on record?
**A.** 0.318

**Q.** Cc1nc2cc(Br)ccc2c(=O)n1Cc1cccc(O)c1 was tested. Which composite z-score did it give?
**A.** 0.547

**Q.** For Cc1ccc(N2C(=O)c3ccccc3[C@](C)(C(=O)NCc3ccccc3)[C@@H]2c2ccc(CO)cc2)nc1, which composite z-score is on record?
**A.** 1.39

**Q.** Which composite z-score does the source give for CCCNC(=O)[C@@]1(Sc2ccc(C)cc2)CC(=O)N(C2CCCCC2)[C@@H]1c1ccc(CO)cc1I here?
**A.** 1.56

**Q.** How did the composite z-score turn out when COC(=O)[C@@]1(Cc2ccc(F)cc2)[C@H]2c3cc(C(=O)N(C)C)n(Cc4c(CO)[nH]cc(C)c4=O)c3C[C@H]2CN1C(=O)c1ccccc1 was run?
**A.** -0.0424

**Q.** Which composite z-score does the source give for O=C1C2C=CC(C(O)c3ccco3)N(Nc3ccccc3)C2C(=O)N1c1ccccc1 (configuration not stated) here?
**A.** 0.576

**Q.** With C=C(COC)C(=O)CC[C@H](OC(C)=O)c1ccc(OCCO)cc1 as the compound, how does the composite z-score read?
**A.** 0.761

**Q.** COCCOC(=O)N1C(=O)[C@@]2(c3cc(C#CC4=CCCCC4)ccc31)[C@H](c1ccc(O)cc1)N1[C@H](c3ccccc3)[C@H](c3ccccc3)OC(=O)[C@H]1[C@@H]2C(=O)NC[C@H](O)c1ccccc1 was tested. Which composite z-score did it give?
**A.** 0.535

**Q.** How did the composite z-score turn out when [N-]=[N+]=NC[C@H](Cc1ccccc1)NC(=O)c1ccccc1 was run?
**A.** -0.554

**Q.** For COC(=O)[C@@]1(Cc2ccc(OC)cc2)[C@H]2c3cc(C(=O)N4CCCC4)n(Cc4ccc(OC(F)(F)F)cc4)c3C[C@H]2CN1C(=O)c1ccccc1, which composite z-score is on record?
**A.** 0.858

**Q.** For CCC(CC)C(O)C1C=CC2C(=O)N(c3ccccc3)C(=O)C2N1Nc1ccc([N+](=O)[O-])cc1 (configuration not stated), which composite z-score is on record?
**A.** 0.629

**Q.** How did the composite z-score turn out when COC(=O)C1N=C(c2ccc(OCCCO)cc2)N(c2ccccc2)O1 (configuration not stated) was run?
**A.** 1.05

**Q.** Cc1ccccc1C(O)C1C=CC2C(=O)N(c3ccccc3)C(=O)C2N1Nc1ccc([N+](=O)[O-])cc1 (configuration not stated) was tested. Which composite z-score did it give?
**A.** 1.3

**Q.** Which composite z-score does the source give for COCC1=C2[C@@H](CCc3ccccc3)OB(O)C[C@@H]2[C@@H]2C(=O)N(C)C(=O)[C@@H]2C1 here?
**A.** -0.069

**Q.** For O=C1O[C@H](c2ccccc2)[C@H](c2ccccc2)N2[C@H]1[C@@H](C(=O)N1CCCCCCC1)[C@]1(C(=O)Nc3ccc(C#CC4(O)CCCCCC4)cc31)[C@H]2c1ccccc1OCCO, which composite z-score is on record?
**A.** 2.09

**Q.** How did the composite z-score turn out when CCOC(=O)C1=CC[C@@H](c2ccccc2)N(S(=O)(=O)c2ccc(C)cc2)[C@H]1c1cccc(OC)c1 was run?
**A.** 0.389

**Q.** Which composite z-score does the source give for COc1cc(C(O)C2C=CC3C(=O)N(Cc4ccccc4)C(=O)C3N2n2cnnc2)cc(OC)c1OC (configuration not stated) here?
**A.** 0.146

**Q.** With COc1ccc([Si](C)(C)[C@@H]2[C@@H](CCn3cc([C@H](O)c4ccccc4)nn3)O[C@]3(C(=O)N(c4ccccc4)c4ccccc43)[C@H]2C)cc1 as the compound, how does the composite z-score read?
**A.** 0.548

**Q.** Which composite z-score does the source give for COc1cc(NN2C(C(O)c3ccccc3)C=CC3C(=O)N(C)C(=O)C32)cc(OC)c1OC (configuration not stated) here?
**A.** 0.618

**Q.** With NC(=O)N1C(=O)C2C(C1=O)C1C=C(CCCO)C2C(C2CC2)N1Cc1cccc(OC(F)(F)F)c1 (configuration not stated) as the compound, how does the composite z-score read?
**A.** 1.59

**Q.** How did the composite z-score turn out when O=c1cccc(-c2ccc(F)cc2)o1 was run?
**A.** 0.347

**Q.** CN(C)CCCCCCNC(=O)[C@@H]1C[C@@H]2C(=O)N[C@@H](CCCCN)C(=O)N2[C@@H]1c1ccc(O)cc1 was tested. Which composite z-score did it give?
**A.** 2.07

**Q.** Which composite z-score does the source give for COCCOC(=O)N1C(=O)[C@@]2(c3cc(C#Cc4ccc(OC)cc4)ccc31)[C@H](C(=O)NC[C@H](O)c1ccccc1)[C@H]1C(=O)O[C@H](c3ccccc3)[C@H](c3ccccc3)N1[C@@H]2c1ccc(OCCO)cc1 here?
**A.** 1.02

**Q.** For CC(C)C(=C=CC[C@@H](O)c1cccc(OCCO)c1)C[C@@H](O)c1ccccn1, which composite z-score is on record?
**A.** 0.862

**Q.** Which composite z-score does the source give for C=C(CCCC)C(=O)CC[C@H](OC(C)=O)c1ccc(OCCO)cc1 here?
**A.** 0.56

**Q.** How did the composite z-score turn out when C=C(CCCC)/C(=C/C[C@H](OC(C)=O)c1ccc(OCCO)cc1)c1cc(C(=O)OC)ccc1OC was run?
**A.** 1.58

**Q.** With COc1cc2c(cc1O)C(c1ccc(CN3CCCC3)cc1)N(C)CC2 (configuration not stated) as the compound, how does the composite z-score read?
**A.** 0.232

**Q.** How did the composite z-score turn out when CC(C)[Si]1(C(C)C)OCc2cc(-c3ccc(-c4ccc(Cl)c(Cl)c4)o3)nc(CCc3ccccc3)c21 was run?
**A.** 0.508

**Q.** With [N-]=[N+]=Nc1ccccc1[C@@H]1OC(c2ccc(OCCCO)cc2)=N[C@]1(Cc1ccccc1)C(=O)NCc1ccccc1 as the compound, how does the composite z-score read?
**A.** 1.57

**Q.** Which composite z-score does the source give for C=C(C)[C@@H]1CC=C(C(O)C2C=CC3C(=O)N(c4ccccc4)C(=O)C3N2Nc2ccc(C#N)cc2)CC1 (some centres not stated) here?
**A.** 1.31
